Bioassay records deposited in PubChem BioAssay by National Center for Advancing Translational Sciences (NCATS).
Only some compounds are listed: those with a hit (about 19% of all), similar ones and a draw of the others.
DT40 TDP1 no CPT: qHTS for Inhibitors of human tyrosyl-DNA phosphodiesterase 1 (TDP1): qHTS in cells in absence of CPT; DT40 Tdp1-/- hTDP1 cells, no CPT, ATP luminescence, 48 h; Potency, µM (titrated, usually from 46.2 µM), hits mostly inhibitors; 15% of 420,000 active; AID 686978, 2013; also: nearly all actives have a fitted effect of over 55% in size
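Seeded 400 DT40-hTDP1 cells/well (vehicle DMSO, no 20 nM CPT); pinned compounds; ≥48 hr at 37 °C; CellTiter-Glo luminescence as viability measure.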
IL1B secr inh: qHTS for Inhibitors of Inflammasome Signaling: IL-1-beta AlphaLISA Primary Screen | THP-1 LPS/ATP IL-1B secretion, AlphaLISA, 16 h; hits give low values | 4.7% of 360,000 active | AID 743279, 2014 | activity change, % at 57.5 µM; in the data active = activity change below about -50%; inconclusive = mostly about -30% to -49%
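Secreted IL-1B measured by AlphaLISA bead assay after 16 h compound exposure of THP-1 cells; compounds (final up to 57.5 uM) added 1 h before LPS (250 ng/mL) and ATP (1.25 mM) stimulation; lower signal means less secretion.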
TDP1 cell CPT: qHTS for Inhibitors of human tyrosyl-DNA phosphodiesterase 1 (TDP1): qHTS in cells in presence of CPT. chicken DT40 Tdp1-/-;hTDP1 cells + 20 nM CPT, ATP luminescence, 48 h. Potency, µM (titrated, usually from 46.2 µM), hits mostly inhibitors. 12% of 420,000 active; also: nearly all actives have a fitted effect of over 55% in size
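Chicken DT40 Tdp1-/- cells complemented with human TDP1, 400 cells/well, exposed to compounds plus 20 nM camptothecin for at least 48 h at 37 C; viability read as ATP content by CellTiter-Glo luminescence.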
HepG2 tox: qHTS for Inhibitors of TGF-b: Cytotox Counterscreen; HepG2 CAGA-GFP viability, ATP luminescence, 18 h; Potency, µM (top dose mostly 46.1 µM), actives largely listed as cytotoxic; 0.76% of 410,000 active; AID 588856, 2011
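HepG2 CAGA-GFP cells (1000/well, DMEM with 1% FBS) received compound, then TGF-beta at 500 pg/mL final, and were incubated 18 hours at 37 degrees C. Viability was read by CellTiter-Glo luminescence. Media-only wells were set as complete cell-killing and DMSO as no toxicity.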
ASM inhibitor: Inhibitors of Secretory Acid Sphingomyelinase (S-ASM): qHTS. Potency, µM (highest dose often 57.5 µM), most hits filed as inhibitors. placental ASM, HMU-PC fluorogenic substrate, 60 min. AID 504937, 2011. 0.006% of 340,000 active
Target sequence (P17405 47-631 limits assumed): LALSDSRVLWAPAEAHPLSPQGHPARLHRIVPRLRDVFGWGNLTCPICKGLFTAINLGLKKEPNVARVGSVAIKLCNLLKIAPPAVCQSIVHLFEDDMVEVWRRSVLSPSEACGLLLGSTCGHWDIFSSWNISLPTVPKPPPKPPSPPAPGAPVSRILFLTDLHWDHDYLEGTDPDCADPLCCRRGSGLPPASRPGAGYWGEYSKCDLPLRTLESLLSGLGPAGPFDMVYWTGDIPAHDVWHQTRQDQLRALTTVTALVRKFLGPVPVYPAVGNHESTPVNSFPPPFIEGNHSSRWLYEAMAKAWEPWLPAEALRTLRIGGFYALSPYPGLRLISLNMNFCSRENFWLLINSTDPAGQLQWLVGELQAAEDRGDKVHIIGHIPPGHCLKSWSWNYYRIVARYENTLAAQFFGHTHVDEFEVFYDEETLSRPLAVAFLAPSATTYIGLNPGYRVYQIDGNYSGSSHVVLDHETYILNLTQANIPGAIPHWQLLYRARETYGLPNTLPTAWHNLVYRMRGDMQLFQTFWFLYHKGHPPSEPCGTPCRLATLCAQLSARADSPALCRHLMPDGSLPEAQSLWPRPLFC
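HMU-PC0 cleavage (9 uM final) by human placental ASM, 60 min at 37 °C following 10 min compound exposure at RT; stopped at pH 10, fluorescence Ex 386/Em 447 nm.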
TGFb inhibitor: qHTS for Inhibitors of TGF-b; HepG2 CAGA-GFP TGF-b/SMAD3 reporter, GFP fluorescence, 18 h; TGF-beta stimulated, 500 pg/mL final; Potency, µM (top dose mostly 46.1 µM), most hits filed as inhibitors; 1.2% of 410,000 active; also: nearly all actives have a fitted effect of over 65% in size
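Inhibition was scored as loss of TGF-beta-induced (500 pg/mL final, 18 hours, 37 degrees C) GFP in HEPG2 cells carrying a CAGA-GFP reporter, in DMEM with 1% FBS. Well GFP was summed per cell; Activity was normalised to unstimulated and stimulated DMSO wells, then concentration-response fitting.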
Large screens that a line does not name were inactive. Unless noted, calls follow the shape of the dose curve; as a rule, active = well fitted curve in the direction sought with a large enough effect; inconclusive = small, poorly fitted or top-dose-only effect, or another doubt; inactive = no such curve, though single readings can be large; an effect the other way counts as inactive or inconclusive.

O=C(Cc1cccc2ccccc12)NNC(=O)c1ccc(Br)o1	none
CCOC(=O)c1ccc(Oc2cc(C)nc(SC)n2)cc1	DT40 TDP1 no CPT 9.2µM, TDP1 cell CPT 8.2µM
Nn1c(COc2cccc(Cl)c2)nc2ccccc2c1=O	none
CN(CC(=O)Nc1cccc(S(=O)(=O)NC2=NCCCCC2)c1)Cc1ccc(C(C)(C)C)cc1	DT40 TDP1 no CPT 20.6µM, IL1B secr inh inconclusive, TDP1 cell CPT 29.1µM, TGFb inhibitor inconclusive
COc1ccc(-c2cc(C(F)(F)F)nc(NCc3ccccc3)n2)cc1	DT40 TDP1 no CPT inconclusive, TDP1 cell CPT 25.9µM (no result: IL1B secr inh, ASM inhibitor)
CCOc1ccccc1CNC(=O)C1CCN(c2nc3ccccc3nc2C(F)(F)F)CC1	DT40 TDP1 no CPT inconclusive, TDP1 cell CPT inconclusive, TGFb inhibitor inconclusive (no result: IL1B secr inh, ASM inhibitor)
CCOCc1c(C(=O)OCC(=O)Nc2ccccc2C(N)=O)oc2ccccc12	DT40 TDP1 no CPT inconclusive, TDP1 cell CPT inconclusive
O=C(CCc1nnc2ccc(NCc3ccco3)nn12)Nc1ccc(F)cc1	none
Cc1cccc(NC(=O)CSc2nc3ccccc3c(=O)n2C)c1	DT40 TDP1 no CPT inconclusive, IL1B secr inh -71, TDP1 cell CPT inconclusive
CC(C)(C)c1ccc(NC(=O)Nc2ccc(F)cc2)cc1	DT40 TDP1 no CPT 6.5µM, IL1B secr inh inconclusive, TDP1 cell CPT 5.2µM
COc1ccc(CCNC(=O)c2cn(C)c3ccc(S(=O)(=O)N4CCOCC4)cc3c2=O)cc1OC	IL1B secr inh inconclusive, TDP1 cell CPT inconclusive
Cc1cc(C)c2nc(NC(=O)c3ccc(S(=O)(=O)N4CCC(C)CC4)cc3)sc2c1	TGFb inhibitor inconclusive (no result: IL1B secr inh, ASM inhibitor)
CC1S/C(=N/N=C2CCCCC2)NC1=O (configuration not stated)	DT40 TDP1 no CPT 10.3µM, TDP1 cell CPT 2.91µM
CCOC(=O)C1=C(C)c2ccccc2N(C(=O)OC)C1(C)C(=O)OCC (configuration not stated)	DT40 TDP1 no CPT 10µM, TDP1 cell CPT 10µM, TGFb inhibitor 13µM
COC(=O)C(N)Cc1ccc(O)cc1 (configuration not stated)	none
COc1ccc(/C=C2\SC(=S)N(CCCC(=O)Nc3ccccn3)C2=O)cc1OC	DT40 TDP1 no CPT 29µM, TDP1 cell CPT inconclusive
Cc1cnc(C(=O)N(CCCn2ccnc2)C2C(=O)Nc3ccccc3N=C2c2ccccc2)cn1 (configuration not stated)	DT40 TDP1 no CPT inconclusive, TDP1 cell CPT inconclusive (no result: ASM inhibitor)
O=C(O)/C(CC(=O)c1ccc(Cl)cc1)=N/Nc1ccc([N+](=O)[O-])cc1[N+](=O)[O-]	none
O=C1/C(=C\c2cc(Br)cc(Br)c2O)SC(=S)N1Cc1ccccc1	DT40 TDP1 no CPT 14.6µM, TDP1 cell CPT 13µM, TGFb inhibitor inconclusive
Cc1ccc(C)c(S(=O)(=O)Nc2ccc(O)cc2)c1	DT40 TDP1 no CPT inconclusive, TDP1 cell CPT inconclusive
CC(C)C1C(=O)N(Cc2cn(CCC3OCCCO3)nn2)CCS(=O)(=O)N1Cc1ccc(-c2ccncc2)cc1 (configuration not stated)	DT40 TDP1 no CPT inconclusive, TDP1 cell CPT inconclusive (no result: ASM inhibitor)
O=c1c2c(nc(NCCO)n1CC1CCCCC1)-c1ccccc1CC21CCCC1	DT40 TDP1 no CPT inconclusive, IL1B secr inh inconclusive, TDP1 cell CPT inconclusive, TGFb inhibitor inconclusive
CCOc1ccc(CCNC(=O)c2cn(CC)c3ccc(S(=O)(=O)N4CCCCCC4)cc3c2=O)cc1OCC	DT40 TDP1 no CPT 18.4µM, TDP1 cell CPT inconclusive (no result: IL1B secr inh, ASM inhibitor)
